Experimental data from PubChem BioAssay (Tox21).
Results filed as inconclusive are left out. The source made the active and inactive calls. Unless noted, the call rests on the fitted dose curve.

Key:
[1] = Nuclear factor erythroid 2-related factor 2/antioxidant responsive element (Nrf2/ARE) small molecule agonists: qHTS cell viability counter screen in human keratinocytes (AID 1919968; active means well fitted cell-killing curve with a large enough effect in the repeat runs; further: nearly all actives have a fitted effect of over 55% in size)
In short: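 Cells of the KeratinoSens line were plated at 1,500 per well and left for 5 h before compound transfer from DMSO stocks. After a 23 h incubation (37 C, 5% CO2), CellTiter-Fluor was added. Signal was taken as fluorescence intensity 1 h later.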

[2] = Nuclear factor erythroid 2-related factor 2/antioxidant responsive element (Nrf2/ARE) small molecule agonists: luciferase reporter gene qHTS assay in human keratinocytes (AID 1919969); further: nearly all actives have a fitted effect of over 35% in size
[3] = target: Gonadotropin-releasing hormone receptor (Homo sapiens) (UniProt P30968); assay: Human gonadotropin-releasing hormone receptor (GnRHR) small molecule agonists, calcium flux assay in GnRHR-HEK293 cells (AID 1920063); further: nearly all actives have a fitted effect of over 35% in size
In short: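 Compounds dissolved in DMSO are pin-transferred onto dye-loaded GnRHR-HEK293 cells, which were seeded 18 h before at 37 C/5% CO2. Calcium signal is read as fluorescence intensity at 1 s intervals for 3 min.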

[4] = p53 small molecule agonists, cell-based qHTS assay with rat liver microsomes (AID 1963578)
In short: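 Read-out is beta-lactamase reporter fluorescence (LiveBLAzer, 2 h, room temperature, dark) in p53RE-bla cells treated 16 h at 37 C with compound, rat liver microsomes and NADPH, both 0.5 mg/mL final.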

[5] = p53 small molecule agonists, cell-based qHTS assay with human liver microsomes: qHTS cell viability counter screen (AID 1963579); further: nearly all actives have a fitted effect of over 45% in size; further: potency means the concentration at half of the fitted maximal effect
In short: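 Cells carrying the p53 response-element beta-lactamase reporter are treated for 16 h at 37 C with test compounds in the presence of human liver microsomes and NADPH (both 0.5 mg/mL final); ATP-based CellTiter-Glo luminescence then reports viability.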

[6] = p53 small molecule agonists, cell-based qHTS assay with rat liver microsomes: qHTS cell viability counter screen (AID 1963580); further: nearly all actives have a fitted effect of over 45% in size
In short: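 Cytotoxicity counter screen: intracellular ATP measured by CellTiter-Glo luminescence in the same wells as the beta-lactamase reporter read, on HCT-116 p53RE-bla cells exposed 16 h at 37 C to compounds with rat liver microsomes and NADPH, each 0.5 mg/mL final.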

[7] = p53 small molecule agonists, cell-based qHTS assay: qHTS cell viability counter screen (AID 1963581); further: nearly all actives have a fitted effect of over 45% in size
In short: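 ATP content measured by luminescence in HCT-116 p53RE-bla cells treated 16 h at 37 C, same wells as the reporter screen.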

[8] = p53 small molecule agonists, cell-based qHTS assay (AID 1963582; active means well fitted activation curve with a large enough effect in the signal ratio in the repeat runs, not every such curve was filed as active; the % refers to the signal ratio)
In short: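 16 h compound exposure (37 C) of p53 response element–bla cells, preceded by 5 h recovery at 37 C/5% CO2; read-out via LiveBLAzer B/G FRET substrate, 2 h RT, fluorescence intensity.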

[9] = target: Muscarinic acetylcholine receptor M1 (Homo sapiens) (UniProt P11229); assay: Cholinergic receptor muscarinic 1 (CHRM1) small molecule antagonists, cell-based qHTS assay (AID 1963588); further: nearly all actives have a fitted effect of over 40% in size
In short: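 Compounds were tested at 15 concentrations in three independent runs. Dye-loaded CHRM1-CHO cells were exposed 5 min at room temperature before stimulation by acetylcholine added at 50nM. Intracellular calcium was read kinetically on FDSS for 3 min.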

[10] = target: Muscarinic acetylcholine receptor M1 (Homo sapiens) (UniProt P11229); assay: Cholinergic receptor muscarinic 1 (CHRM1) small molecule agonists, cell-based qHTS assay (AID 1963589); further: nearly all actives have a fitted effect of over 35% in size
In short: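 Homogeneous fluorescence calcium flux, agonist mode. Human M1-expressing CHO cells; compound dosed at 15 concentrations, three independent runs; signal sampled every 1 sec.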

[11] = cAMP Responsive Elements (CRE) small molecule agonists, cell-based qHTS assay (AID 1963590)
In short: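 HEK 293T cells stably bearing CRE-bla were plated at 2,000 cells per well and rested 18 h. Compounds, positive controls or DMSO were added for 3 h at 37 C. LiveBLAzer B/G substrate was then loaded for 2 h at room temperature.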

[12] = cAMP Responsive Elements (CRE) small molecule antagonists, cell-based qHTS assay (AID 1963591; active means well fitted inhibition curve with a large enough effect in the signal ratio in the repeat runs, not every such curve was filed as active; the % refers to the signal ratio)
In short: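 First, CRE-bla HEK293T cells settled 18 h at 37 C. Next, compound and 0.25 uM final NKH477 were applied for 3 h. Last, LiveBLAzer B/G substrate was loaded for 2 h at room temperature.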

[13] = target: D(2) dopamine receptor (Homo sapiens) (UniProt P14416); assay: Dopamine D2 receptor (DRD2) small molecule antagonists, cell-based qHTS assay (AID 1963595; active means well fitted inhibition curve with a large enough effect in the signal ratio in the repeat runs, with a control signal flat; the % refers to the signal ratio)
In short: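 Human DRD2 antagonist qHTS measuring cAMP by HTRF. The cells are exposed to compound for 10 min, then to NKH477 (200 nM) and quinpirole (12 nM) for 30 min at RT, with Ro20-1724 (0.1 mM) present throughout.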

[14] = G protein-coupled receptor (GPCR) small molecule agonists, calcium flux assay: HEK293 wild type cell line counter screen (AID 1920065)
In short: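 Tox21 10K compounds, 15 concentrations each in triplicate, pin-transferred in DMSO onto dye-loaded cells; kinetic read at 480/540 nm for 3 min, 1 s intervals.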

[15] = p53 small molecule agonists, cell-based qHTS assay with human liver microsomes (AID 1963577)
In short: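 Compounds act here after metabolic activation: human liver microsomes and NADPH, both at 0.5 mg/mL final, were co-added to p53RE-bla cells. Incubation ran 16 h at 37 C, followed by LiveBLAzer detection.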

[16] = target: 5-hydroxytryptamine receptor 2A (Homo sapiens) (UniProt P28223); assay: 5-hydroxytryptamine receptor 2A (HTR2A) small molecule antagonists, cell-based qHTS assay (AID 1963586); further: nearly all actives have a fitted effect of over 45% in size
In short: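 CHO cells stably expressing human HTR2A were plated for 18 h at 37 C, then loaded with calcium dye for 1 h. Compounds were preincubated 5 min at room temperature before DOI (4 nM solution) was added. Kinetic fluorescence was read for 3 min.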

[17] = target: 5-hydroxytryptamine receptor 2A (Homo sapiens) (UniProt P28223); assay: 5-hydroxytryptamine receptor 2A (HTR2A) small molecule agonists, cell-based qHTS assay (AID 1963587); further: nearly all actives have a fitted effect of over 30% in size
In short: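 CHO cells stably expressing human HTR2A, plated 18 h, loaded with calcium dye 1 h at 37 C. Agonist mode: compounds added and intracellular calcium fluorescence recorded kinetically for 2 min at 1 sec intervals.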

[18] = target: Beta-2 adrenergic receptor (Homo sapiens) (UniProt P07550); assay: Adrenergic beta2 receptor (ADRB2) small molecule antagonists, cell-based qHTS assay (AID 1963592); further: series mostly up to about 92 µM; nearly all actives have a fitted effect of over 50% in size
In short: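 Assay format: CHO-ADRB2 cells, 18-20hr seeding at 37C/5% CO2, then compound plus 1nM isoproterenol agonist mix for 0.5hr RT. Homogeneous time-resolved fluorescence cAMP detection after 1hr, expressed as 665/615 nm ratio.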

[19] = target: Beta-2 adrenergic receptor (Homo sapiens) (UniProt P07550); assay: Adrenergic beta2 receptor (ADRB2) small molecule agonists, cell-based qHTS assay (AID 1963593);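 further: CHO cells stably overexpressing human ADRB2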
In short: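 CHO cells stably over-expressing ADRB2 were plated overnight at 37C, then dosed with compounds plus a stimulation mix containing 100uM IBMX and 25uM Ro-20-1724 for 0.5hr at room temperature. cAMP was measured by HTRF competition, 1hr.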

[20] = target: D(2) dopamine receptor (Homo sapiens) (UniProt P14416); assay: Dopamine D2 receptor (DRD2) small molecule agonists, cell-based qHTS assay (AID 1963594); further: nearly all actives have a fitted effect of over 35% in size
In short: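 HEK293 cells stably expressing human DRD2, pre-treated with PDE inhibitor Ro20-1724 (0.1 mM final) and compound 10 min at room temperature, then stimulated with NKH477 (200nM […]) for 30 min. cAMP read by HTRF (665/620 nm).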
On the % scale 0 is the no-effect control and ±100 the full control effect.

Gonadotropin-releasing hormone receptor (Homo sapiens), sequence (P30968 whole entry, looked up): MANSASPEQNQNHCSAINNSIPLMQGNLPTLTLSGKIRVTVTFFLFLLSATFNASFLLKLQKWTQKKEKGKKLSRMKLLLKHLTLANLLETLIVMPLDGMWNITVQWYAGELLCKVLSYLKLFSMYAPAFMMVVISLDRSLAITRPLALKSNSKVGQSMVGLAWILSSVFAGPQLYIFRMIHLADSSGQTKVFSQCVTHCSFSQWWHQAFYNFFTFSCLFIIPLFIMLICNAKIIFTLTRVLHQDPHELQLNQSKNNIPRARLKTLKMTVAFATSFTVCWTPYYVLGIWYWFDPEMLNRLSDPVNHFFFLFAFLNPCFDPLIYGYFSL
Muscarinic acetylcholine receptor M1 (Homo sapiens), sequence (P11229 whole entry, looked up): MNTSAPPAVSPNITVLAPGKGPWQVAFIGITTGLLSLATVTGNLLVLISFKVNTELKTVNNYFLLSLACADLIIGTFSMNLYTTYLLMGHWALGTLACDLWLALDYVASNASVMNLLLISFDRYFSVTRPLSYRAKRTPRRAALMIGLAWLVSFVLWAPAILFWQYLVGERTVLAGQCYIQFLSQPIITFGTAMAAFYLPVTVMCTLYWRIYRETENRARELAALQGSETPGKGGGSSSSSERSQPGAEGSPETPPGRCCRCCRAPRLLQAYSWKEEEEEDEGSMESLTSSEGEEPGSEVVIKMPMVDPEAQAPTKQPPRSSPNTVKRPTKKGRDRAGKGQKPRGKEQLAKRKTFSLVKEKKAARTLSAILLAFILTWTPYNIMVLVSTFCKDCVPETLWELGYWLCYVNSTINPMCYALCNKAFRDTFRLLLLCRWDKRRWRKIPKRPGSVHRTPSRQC
5-hydroxytryptamine receptor 2A (Homo sapiens), sequence (P28223 whole entry, looked up): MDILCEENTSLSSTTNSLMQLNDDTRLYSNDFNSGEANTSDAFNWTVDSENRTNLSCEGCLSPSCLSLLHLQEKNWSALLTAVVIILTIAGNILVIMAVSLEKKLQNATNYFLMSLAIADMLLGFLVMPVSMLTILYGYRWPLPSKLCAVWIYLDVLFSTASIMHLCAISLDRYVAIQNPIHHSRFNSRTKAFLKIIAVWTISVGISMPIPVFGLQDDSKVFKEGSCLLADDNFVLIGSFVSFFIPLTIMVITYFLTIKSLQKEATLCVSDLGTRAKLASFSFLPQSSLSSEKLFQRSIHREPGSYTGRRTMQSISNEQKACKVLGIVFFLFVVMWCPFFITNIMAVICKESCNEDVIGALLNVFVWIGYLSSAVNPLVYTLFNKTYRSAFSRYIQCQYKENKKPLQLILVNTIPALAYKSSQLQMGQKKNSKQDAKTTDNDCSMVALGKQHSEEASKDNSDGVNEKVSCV
Beta-2 adrenergic receptor (Homo sapiens), sequence (P07550 whole entry, looked up): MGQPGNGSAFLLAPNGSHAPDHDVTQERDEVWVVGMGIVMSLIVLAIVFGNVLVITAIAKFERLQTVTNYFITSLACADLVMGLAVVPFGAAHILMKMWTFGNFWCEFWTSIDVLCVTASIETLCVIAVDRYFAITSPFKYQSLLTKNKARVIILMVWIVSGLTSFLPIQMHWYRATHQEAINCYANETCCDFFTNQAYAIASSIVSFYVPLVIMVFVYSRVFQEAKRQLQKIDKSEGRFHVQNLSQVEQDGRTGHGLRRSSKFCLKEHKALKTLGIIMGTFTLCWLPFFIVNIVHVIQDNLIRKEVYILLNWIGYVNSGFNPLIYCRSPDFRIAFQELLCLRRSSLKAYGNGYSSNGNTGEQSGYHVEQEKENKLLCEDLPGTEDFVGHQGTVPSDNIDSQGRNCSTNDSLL
D(2) dopamine receptor (Homo sapiens), sequence (P14416 whole entry, looked up): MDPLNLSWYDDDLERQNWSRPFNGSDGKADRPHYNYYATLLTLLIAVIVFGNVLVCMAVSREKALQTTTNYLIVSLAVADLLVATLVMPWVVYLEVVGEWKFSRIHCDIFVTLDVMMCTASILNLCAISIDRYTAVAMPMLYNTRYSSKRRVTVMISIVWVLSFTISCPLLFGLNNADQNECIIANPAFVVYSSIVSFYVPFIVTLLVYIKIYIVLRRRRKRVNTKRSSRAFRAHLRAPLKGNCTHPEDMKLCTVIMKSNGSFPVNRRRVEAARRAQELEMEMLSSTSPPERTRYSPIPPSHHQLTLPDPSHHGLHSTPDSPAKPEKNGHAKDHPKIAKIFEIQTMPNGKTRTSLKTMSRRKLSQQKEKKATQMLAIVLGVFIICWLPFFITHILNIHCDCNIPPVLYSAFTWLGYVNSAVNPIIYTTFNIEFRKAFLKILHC

CC(C)NCC(O)c1ccc2ccccc2c1 (stereo unspecified)
inactive: Potency [1] | Potency [2] | Potency [3] | Potency [4] | Potency [5] | Potency [6] | Potency [7] | Potency [8] | Potency [9] | Potency [10] | Potency [11] | Potency [12] | Potency [13]

CC1(C)CC(OC(=O)CCCCCCCCC(=O)OC2CC(C)(C)NC(C)(C)C2)CC(C)(C)N1
inactive: activity change, negative = cytotoxicity [1] -0.0002% [at 19 µM] | activity, positive = activation [2] -1.35% [at 19 µM] | activity change [3] 1.96% [at 11.8 µM, active compounds read high] | activation [14] 0.376% [at 11.8 µM] | activation [15] 1.98% [at 13.5 µM] | activation [4] 0.45% [at 13.6 µM] | activity change, negative = cytotoxicity [6] 20.2% [at 13.5 µM] | activity change, negative = cytotoxicity [7] -0.213% [at 13.5 µM] | activation [8] -3.4% [at 13.5 µM] | activity, negative = inhibition [16] -5.05% [at 12.7 µM] | activation [17] 2.3% [at 15.9 µM] | activation [10] -1.98% [at 15.8 µM] | activation [11] 1.42% [at 19 µM] | activity change, negative = inhibition [12] -9.13% [at 18.9 µM] | activity change, negative = inhibition [18] 8.71% [at 19 µM] | activity change, negative = inhibition [13] 0.47% [at 18.9 µM]
active: Potency [5] 884 nM

COc1cc(C(=O)NCCCCCC(=O)O)cc(OC)c1OC
inactive: Potency [1] | Potency [2] | Potency [3] | outcome [14] | Potency [15] | Potency [4] | Potency [5] | Potency [6] | Potency [7] | Potency [8] | Potency [16] | Potency [9] | Potency [10] | Potency [11] | Potency [12] | Potency [18] | Potency [13]

CC(C)CC(=O)C1C(=O)c2ccccc2C1=O
inactive: Potency [1] | Potency [2] | Potency [3] | outcome [14] | Potency [15] | Potency [4] | Potency [5] | Potency [6] | Potency [7] | Potency [8] | Potency [16] | Potency [17] | Potency [9] | Potency [10] | Potency [12] | Potency [18] | Potency [19] | Potency [20] | Potency [13]

O=C1[C@H](CC[C@H](O)c2ccc(F)cc2)[C@@H](c2ccc(O)cc2)N1c1ccc(F)cc1
inactive: Potency [1] | Potency [2] | Potency [3] | outcome [14] | Potency [15] | Potency [4] | Potency [5] | Potency [6] | Potency [7] | Potency [8] | Potency [16] | Potency [9] | Potency [10] | Potency [11] | Potency [12] | Potency [18] | Potency [20] | Potency [13]

CC(C)(O)CCc1ccccc1
inactive: Potency [1] | Potency [2] | Potency [3] | outcome [14] | Potency [15] | Potency [4] | Potency [5] | Potency [6] | Potency [7] | Potency [8] | Potency [16] | Potency [17] | Potency [10] | Potency [11] | Potency [12] | Potency [18] | Potency [19] | Potency [20] | Potency [13]

CCOC(=O)CCCCCCCCC(=O)OCC
inactive: Potency [1] | Potency [2] | Potency [3] | outcome [14] | Potency [15] | Potency [4] | Potency [5] | Potency [6] | Potency [7] | Potency [8] | Potency [16] | Potency [9] | Potency [10] | Potency [11] | Potency [12] | Potency [18] | Potency [20] | Potency [13]
